Screening results as filed in PubChem BioAssay.
The full list was thinned out, with hits kept by preference.
LmPK inhibitor: blocks Leishmania mexicana pyruvate kinase activity. purified LmPK, Kinase-Glo ATP luminescence, 1 h. Potency, µM (top dose mostly 57.5 µM), without a hit: at the highest dose activity change, negative = inhibition, actives largely listed as inhibitors. hit rate 0.37% among 290,000. AID 1721; note: potency is the fitted concentration of half-maximal effect; % is set by controls: 0 for no effect and ±100 for the full control effect
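0.1 nM LmPK, 0.5 mM PEP, 0.1 mM ADP; 50 mM imidazole pH 7.2, 7 mM MgCl2, 50 mM KCl; 1 h RT. Kinase-Glo luminescence readout, normalized to no-enzyme (full inhibition) and uninhibited wells.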
FBPA Giardia inh: inhibitors of Giardia lamblia fructose-1,6-bisphosphate aldolase. A8B2U2. purified Giardia FBPA. Potency, µM (highest dose often 59.6 µM), without a hit: at the highest dose activity, negative = inhibition, usual class: inhibitors. hit rate 0.71% among 290,000; note: potency is the fitted concentration of half-maximal effect; % is set by controls: 0 for no effect and ±100 for the full control effect; nearly all actives have a fitted effect of over 55% in size
Target sequence (A8B2U2 whole entry, looked up): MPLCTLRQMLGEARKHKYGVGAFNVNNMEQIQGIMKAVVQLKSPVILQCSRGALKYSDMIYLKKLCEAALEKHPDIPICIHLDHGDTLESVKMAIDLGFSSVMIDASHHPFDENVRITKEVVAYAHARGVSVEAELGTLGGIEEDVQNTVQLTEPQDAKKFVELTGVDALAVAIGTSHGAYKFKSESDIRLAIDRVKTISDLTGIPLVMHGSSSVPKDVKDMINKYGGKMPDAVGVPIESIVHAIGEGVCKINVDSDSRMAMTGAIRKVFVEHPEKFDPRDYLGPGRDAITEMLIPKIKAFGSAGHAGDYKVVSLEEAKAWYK
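Giardia FBPA (40 nM reagent) was preincubated 10 min at RT with compound (up to 57.5 uM final), then substrate plus GAPDH/TPI/NAD/arsenate coupling system with diaphorase/resazurin was added; resorufin fluorescence (525/598 nm) was read after 20 min.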
RE007 growth inh: less growth of the S. pombe RE007 Vpr strain; Potency, µM (top dose mostly 92.2 µM), inactives show at the highest dose activity change, negative = less growth, usual class: inhibitors; S. pombe RE007 Vpr strain, BacTiter-Glo ATP luminescence, 24 h; hit rate 0.21% among 360,000; active = well fitted falling curve with a large enough effect; inconclusive = small, poorly fitted or top-dose-only effect; inactive = no such curve, though single readings can be large or run the other way; note: potency is the fitted concentration of half-maximal effect; % is set by controls: 0 for no effect and ±100 for the full control effect; nearly all actives have a fitted effect of over 50% in size
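Fission yeast strain RE007, carrying one chromosomally integrated HIV-1 vpr copy, was seeded at OD 0.01 in PMG+AL medium with 23 nL pinned compound. After 24 h at 30 °C and 99% humidity, viability was read by BacTiter-Glo luminescence.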
Cycloheximide cs: counter-screen hit for Shiga toxin inhibitors, cycloheximide | cell reporter, cycloheximide protein synthesis inhibition counterscreen | max response, % | hit rate 12% among 300,000; in the data active = max response mostly above about 13%, no sharp cut-off; inactive = mostly below about 14%; note: read at 38.3 µM for the half of the compounds with a filed dose; 0% is about no effect
Tb PYK inh: T. brucei pyruvate kinase inhibition. Q57TT1. TbPYK enzyme, Kinase-Glo Plus ATP luminescence, 45 min. hit rate 0.12% among 410,000. Potency, µM (highest dose often 76.8 µM), for the others: at the top dose activity, negative = inhibition, hits mostly inhibitors; note: potency is the fitted concentration of half-maximal effect; % is set by controls: 0 for no effect and ±100 for the full control effect; nearly all actives have a fitted effect of over 50% in size
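T. brucei PYK with substrate was exposed to pin-transferred compounds across a concentration series, then started with 130 uM ADP (final). After 45 min at room temperature, Kinase-Glo Plus luminescence was read, normalized and curve-fitted.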
Shiga inhibitor: blocks Shiga toxin action in Vero cells. Vero cells, Shiga toxin protein synthesis inhibition reporter. inhibition, % at 38.7 µM. hit rate 9.2% among 290,000. AID 2315; in the data active = inhibition mostly above about 28%, no sharp cut-off; inactive = mostly below about 43%; note: 0% is about no effect
* = called active by the depositor; [ ] = remark or other dose. Unless noted, calls come from the whole dose curve; as a rule, active = well fitted curve in the direction sought with a large enough effect; inconclusive = small, poorly fitted or top-dose-only effect, or another doubt; inactive = no such curve, though single readings can be large; an effect the other way counts as inactive or inconclusive.

`O=C(NCC(=O)N1CCCC1)c1ccc(Cl)cc1` gave LmPK inhibitor 2%, FBPA Giardia inh 4%, RE007 growth inh -1%, Cycloheximide cs 16*, Tb PYK inh -7% and Shiga inhibitor 27*.
`CC(C)(C)c1ccc(C(=O)N/C(N)=N/c2nc3ccccc3o2)cc1` gave LmPK inhibitor 1%, FBPA Giardia inh 8%, RE007 growth inh -10%, Cycloheximide cs -3, Tb PYK inh -16% and Shiga inhibitor -5.
`[O-]/C(=C(\C(=S)Nc1ccccc1F)[n+]1ccccc1)c1ccc(-c2ccccc2)cc1` gave LmPK inhibitor 1%, FBPA Giardia inh -18%, RE007 growth inh -22%, Cycloheximide cs 18*, Tb PYK inh -5% and Shiga inhibitor 94.
`c1ccc(-c2ccncc2)nc1` gave RE007 growth inh 8% and Tb PYK inh 0%.
For CC(Oc1ccccc1F)C(=O)NNC(=O)CCNC(=O)c1ccccc1Cl (stereo unspecified) the results were LmPK inhibitor -3%, RE007 growth inh 0%, Cycloheximide cs -1, Tb PYK inh 5% and Shiga inhibitor -2.
Screening Cc1nn(C)c(C(=O)Nc2ccc3c(c2)OCO3)c1[N+](=O)[O-] returned LmPK inhibitor -10%, RE007 growth inh -3%, Cycloheximide cs 21*, Tb PYK inh -8% and Shiga inhibitor 36.
Screening O=C(N/N=C/c1ccccc1C(F)(F)F)c1ccc(O)cc1 returned LmPK inhibitor 2%, FBPA Giardia inh -9%, RE007 growth inh 13%, Cycloheximide cs 26*, Tb PYK inh 5% and Shiga inhibitor 69*.
COc1cccc(NC(=O)N(C)C[C@H]2Oc3cc(Br)ccc3S(=O)(=O)N([C@H](C)CO)C[C@H]2C)c1 was read as RE007 growth inh -24% and Tb PYK inh 3%.
Cc1ccccc1C(=O)Nc1ccc(C(=O)N/N=C/c2ccccn2)cc1 was read as LmPK inhibitor -9%, FBPA Giardia inh 5%, RE007 growth inh 8%, Cycloheximide cs -1, Tb PYK inh 2% and Shiga inhibitor -8.
CCC(C(=O)NCCc1ccc(Cl)cc1)n1ccc2cc(S(=O)(=O)N3CCCCC3)ccc21 (stereo unspecified) was read as Tb PYK inh -1%.
For Cc1ccccc1C(=O)NC(=S)Nc1ccc(N2CCOCC2)cc1 the results were LmPK inhibitor 10%, FBPA Giardia inh -6%, RE007 growth inh -2%, Cycloheximide cs 11*, Tb PYK inh 0% and Shiga inhibitor 6.
`CNC(C)C#Cc1ccc2c(=O)c3c(OC)cccc3oc2c1` (stereo unspecified) gave LmPK inhibitor 4%, FBPA Giardia inh -2%, Cycloheximide cs 37* and Shiga inhibitor 46*.
For CC(=O)c1ccc(OCc2cc(C(=O)N(C)Cc3cc(C)no3)no2)cc1 the results were LmPK inhibitor -7%, RE007 growth inh 9%, Cycloheximide cs 33*, Tb PYK inh 0% and Shiga inhibitor 39*.
Screening O=C(COC(=O)c1ccccc1SCC(=O)NC1CCS(=O)(=O)C1)NC1CCS(=O)(=O)C1 (stereo unspecified) returned LmPK inhibitor 0%, FBPA Giardia inh 5%, RE007 growth inh -5%, Cycloheximide cs -1, Tb PYK inh 2% and Shiga inhibitor -6.
C/C(=N\Nc1ccc(C(F)(F)F)cn1)c1ccc(S(=O)(=O)NCc2ccco2)cc1 was read as LmPK inhibitor 0%, FBPA Giardia inh -2%, RE007 growth inh 4%, Cycloheximide cs 72*, Tb PYK inh -5% and Shiga inhibitor 121*.
Screening COc1cccc(OCC(=O)NCCS(=O)(=O)N2CCN(c3ccccc3F)CC2)c1 returned Tb PYK inh -2%.
CCOc1ccc(N(CC(=O)Nc2ccccc2)S(C)(=O)=O)cc1 was read as LmPK inhibitor 1%, FBPA Giardia inh 0%, RE007 growth inh 0%, Cycloheximide cs 19*, Tb PYK inh -15% and Shiga inhibitor 50*.
Cc1ccc(CN2CC(C(=O)Nc3cc(C)ccn3)CC2=O)cc1 (stereo unspecified) was read as RE007 growth inh 7% and Tb PYK inh 4%.
CC(=O)Nc1sc(/C(C#N)=C/c2ccc(Cl)c(Cl)c2)nc1-c1ccc(C)cc1 was read as LmPK inhibitor -4%, FBPA Giardia inh -6%, RE007 growth inh 9%, Cycloheximide cs -2, Tb PYK inh 4% and Shiga inhibitor -6.
`O=C(/C=C/c1ccccc1)c1ccc2c(c1)OCO2` gave LmPK inhibitor inconclusive, FBPA Giardia inh -3%, RE007 growth inh inconclusive, Cycloheximide cs 37*, Tb PYK inh 2% and Shiga inhibitor 59*.
Screening O=C(c1cc(-c2ccc(Br)cc2)on1)N1CCCC1 returned LmPK inhibitor -3%, FBPA Giardia inh 3%, RE007 growth inh -10%, Cycloheximide cs 33*, Tb PYK inh -6% and Shiga inhibitor 118*.
COc1ccc(OC)c(/C=C/c2ccc3cccc(O)c3n2)c1 was read as LmPK inhibitor 3%, FBPA Giardia inh -1%, Cycloheximide cs 59* and Shiga inhibitor 89*.
For Fc1cccc(Nc2nc3ccccc3n3nnnc23)c1 the results were LmPK inhibitor 6%, FBPA Giardia inh 2%, RE007 growth inh 7%, Cycloheximide cs 22, Tb PYK inh 2% and Shiga inhibitor 57.
`CC1=C(\C=C/C(C)=C/C=C\C(C)=C\C(=O)O)C(C)(C)CCC1` gave FBPA Giardia inh 6%.
For O=C(NC1CC1)c1sc2cc(Cl)ccc2c1Cl the results were RE007 growth inh -15% and Tb PYK inh 1%.
For Cn1ccnc1SCC(=O)Nc1cccc(Br)c1 the results were Tb PYK inh -3%.
Screening CC1CCC(C(C)C)C(=O)/C1=C/c1ccc(N)cc1 (stereo unspecified) returned LmPK inhibitor -3%, FBPA Giardia inh -10%, RE007 growth inh -5%, Cycloheximide cs 35*, Tb PYK inh -25% and Shiga inhibitor 92*.
CN(C)CCN(C(=O)c1ccc(S(=O)(=O)N(C)c2ccccc2)cc1)c1nc2cc3c(cc2s1)OCO3 was read as LmPK inhibitor -5%, RE007 growth inh -4%, Cycloheximide cs 18*, Tb PYK inh -14% and Shiga inhibitor 28.
`CCN1C(=O)[C@H]2[C@@H](c3ccc(-c4ccc(OC)cc4)cc3)N[C@@](CC(C)C)(C(=O)OC)[C@H]2C1=O` gave RE007 growth inh -16% and Tb PYK inh 3%.
